The campaign covered roughly 5,500 compounds. About 2,000 (36%) were called active. Inconclusive results (about 18%) are left out. Rule as the data show it: active = normalized growth mostly below about 0.91 (no sharp cut-off); inconclusive = no clear call, values can overlap the other calls; inactive = mostly above about 0.92. The list shows a part of the results.
Experiment: chemical genetic growth profiling, strain panel (AID 1159580);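 also: tested at 20 µM; growth read once vehicle control cultures reached saturation at 30 °C; 1 = growth at the plate median or of vehicle wells; lower values mean less growth of the strain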
Conditions: growth OD

Measured: normalized growth

O=[N+]([O-])/N=C1/NCCN1Cc1ccc(Cl)cc1
inactive: S. cerevisiae deletion strains, locus YAL013W, strain DEP1, active compounds read low 0.994 | S. cerevisiae deletion strains, locus YBR021W, strain FUR4, active compounds read low 0.992 | S. cerevisiae deletion strains, locus YBR229C, strain ROT2, active compounds read low 0.968 | S. cerevisiae deletion strains, locus YCL029C, strain bik1, active compounds read low 0.99 | S. cerevisiae deletion strains, locus YDL035C, strain GPR1, active compounds read low 0.988 | S. cerevisiae deletion strains, locus YDL074C, strain BRE1, active compounds read low 1.05 | S. cerevisiae deletion strains, locus YDL101C, strain DUN1, active compounds read low 0.993 | S. cerevisiae deletion strains, locus YDL134C, strain PPH21, active compounds read low 0.984 | S. cerevisiae deletion strains, locus YDL185W, strain tfp1, active compounds read low 0.986 | S. cerevisiae deletion strains, locus YDL192W, strain arf1, active compounds read low 0.993 | S. cerevisiae deletion strains, locus YDR101C, strain arx1, active compounds read low 0.998 | S. cerevisiae deletion strains, locus YDR150W, strain NUM1, active compounds read low 1 | S. cerevisiae deletion strains, locus YDR162C, strain NBP2, active compounds read low 1.02 | S. cerevisiae deletion strains, locus YDR318W, strain mcm21, active compounds read low 0.984 | S. cerevisiae deletion strains, locus YDR388W, active compounds read low 0.994 | S. cerevisiae deletion strains, locus YDR502C, strain sam2, active compounds read low 0.988 | S. cerevisiae deletion strains, locus YEL061C, strain CIN8, active compounds read low 0.989 | S. cerevisiae deletion strains, locus YER110C, active compounds read low 0.986 | S. cerevisiae deletion strains, locus YER155C, strain BEM2, active compounds read low 1 | S. cerevisiae deletion strains, locus YER167W, strain BCK2, active compounds read low 0.988 | S. cerevisiae deletion strains, locus YGL078C, strain dbp3, active compounds read low 0.995 | S. cerevisiae deletion strains, locus YGL086W, strain mad1, active compounds read low 0.979 | S. cerevisiae deletion strains, locus YGL248W, strain PDE1, active compounds read low 0.979 | S. cerevisiae deletion strains, locus YGR078C, strain PAC10, active compounds read low 1.02 | S. cerevisiae deletion strains, locus YGR135W, strain pre9, active compounds read low 0.992 | S. cerevisiae deletion strains, locus YGR229C, strain SMI1, active compounds read low 1 | S. cerevisiae deletion strains, locus YGR252W, strain gcn5, active compounds read low 0.989 | S. cerevisiae deletion strains, locus YHR030C, strain SLT2, active compounds read low 0.963 | S. cerevisiae deletion strains, locus YHR079C, strain IRE1 (second series), active compounds read low 0.987 | S. cerevisiae deletion strains, locus YHR094C, strain hxt1, active compounds read low 0.996 | S. cerevisiae deletion strains, locus YHR129C, strain ARP1, active compounds read low 0.994 | S. cerevisiae deletion strains, locus YHR200W, strain rpn10, active compounds read low 0.988 | S. cerevisiae deletion strains, locus YIL066C, strain RNR3, active compounds read low 0.985 | S. cerevisiae deletion strains, locus YIL073C, strain SPO22, active compounds read low 0.995 | S. cerevisiae deletion strains, locus YIL125W, strain kgd1, active compounds read low 0.993 | S. cerevisiae deletion strains, locus YIR030C, strain dcg1, active compounds read low 0.988 | S. cerevisiae deletion strains, locus YJL095W, strain BCK1, active compounds read low 1.01 | S. cerevisiae deletion strains, locus YJL134W, strain LCB3, active compounds read low 0.987 | S. cerevisiae deletion strains, locus YJL168C, strain set2, active compounds read low 0.992 | S. cerevisiae deletion strains, locus YJL187C, strain SWE1 (second series), active compounds read low 0.985 | S. cerevisiae deletion strains, locus YJR043C, strain POL32, active compounds read low 1 | S. cerevisiae deletion strains, locus YJR075W, strain HOC1, active compounds read low 0.998 | S. cerevisiae deletion strains, locus YKL009W, strain mrt4, active compounds read low 1.01 | S. cerevisiae deletion strains, locus YKL068W, active compounds read low 0.991 | S. cerevisiae deletion strains, locus YKL085W, strain MDH1 (second series), active compounds read low 0.989 | S. cerevisiae deletion strains, locus YKL085W, strain MDH1, active compounds read low 0.989 | S. cerevisiae deletion strains, locus YKL190W, strain CNB1, active compounds read low 0.997 | S. cerevisiae deletion strains, locus YKR001C, strain vps1, active compounds read low 0.983 | S. cerevisiae deletion strains, locus YLR039C, strain RIC1, active compounds read low 1.01 | S. cerevisiae deletion strains, locus YLR058C, strain SHM2, active compounds read low 0.986 | S. cerevisiae deletion strains, locus YLR102C, strain apc9, active compounds read low 0.996 | S. cerevisiae deletion strains, locus YLR262C, strain YPT6, active compounds read low 1.02 | S. cerevisiae deletion strains, locus YLR268W, strain sec22, active compounds read low 0.995 | S. cerevisiae deletion strains, locus YLR330W, strain CHS5, active compounds read low 0.988 | S. cerevisiae deletion strains, locus YLR342W, strain FKS1 (second series), active compounds read low 0.965 | S. cerevisiae deletion strains, locus YLR371W, strain rom2, active compounds read low 0.987 | S. cerevisiae deletion strains, locus YLR418C, strain cdc73, active compounds read low 1 | S. cerevisiae deletion strains, locus YML016C, strain PPZ1, active compounds read low 0.999 | S. cerevisiae deletion strains, locus YML032C, strain rad52, active compounds read low 0.98 | S. cerevisiae deletion strains, locus YML124C, strain tub3, active compounds read low 0.985 | S. cerevisiae deletion strains, locus YMR078C, strain ctf18, active compounds read low 0.981 | S. cerevisiae deletion strains, locus YMR223W, strain ubp8, active compounds read low 0.993 | S. cerevisiae deletion strains, locus YMR263W, strain SAP30, active compounds read low 1 | S. cerevisiae deletion strains, locus YMR307W, strain GAS1, active compounds read low 1.03 | S. cerevisiae deletion strains, locus YNL067W, strain RPL9B, active compounds read low 1.01 | S. cerevisiae deletion strains, locus YNL128W, strain TEP1, active compounds read low 0.989 | S. cerevisiae deletion strains, locus YNL153C, strain GIM3, active compounds read low 1 | S. cerevisiae deletion strains, locus YNL233W, strain BNI4, active compounds read low 1 | S. cerevisiae deletion strains, locus YNL250W, strain rad50, active compounds read low 0.987 | S. cerevisiae deletion strains, locus YNL271C, strain bni1, active compounds read low 0.992 | S. cerevisiae deletion strains, locus YNL298W, strain CLA4, active compounds read low 0.989 | S. cerevisiae deletion strains, locus YNL307C, strain MCK1, active compounds read low 0.992 | S. cerevisiae deletion strains, locus YNL322C, strain KRE1, active compounds read low 0.992 | S. cerevisiae deletion strains, locus YNR052C, strain pop2, active compounds read low 0.975 | S. cerevisiae deletion strains, locus YOL006C, strain TOP1, active compounds read low 1.03 | S. cerevisiae deletion strains, locus YOL012C, strain htz1 0.909 | S. cerevisiae deletion strains, locus YOL147C, strain pex11, active compounds read low 0.991 | S. cerevisiae deletion strains, locus YOR061W, strain CKA2, active compounds read low 0.992 | S. cerevisiae deletion strains, locus YOR069W, strain VPS5, active compounds read low 0.97 | S. cerevisiae deletion strains, locus YOR136W, strain idh2, active compounds read low 0.992 | S. cerevisiae deletion strains, locus YOR144C, strain elg1, active compounds read low 0.994 | S. cerevisiae deletion strains, locus YOR184W, strain ser1, active compounds read low 0.998 | S. cerevisiae deletion strains, locus YOR316C, strain cot1, active compounds read low 0.989 | S. cerevisiae deletion strains, locus YPL055C, strain LGE1, active compounds read low 1.03 | S. cerevisiae deletion strains, locus YPL241C, strain CIN2, active compounds read low 0.997 | S. cerevisiae deletion strains, locus YPR119W, strain clb2, active compounds read low 0.987 | S. cerevisiae deletion strains, locus YPR141C, strain kar3, active compounds read low 0.988 | S. cerevisiae deletion strains, locus YPR163C, strain tif3, active compounds read low 0.982 | S. cerevisiae deletion strains, locus YPR167C, strain met16, active compounds read low 0.996 | S. cerevisiae deletion strains, strain wtn01, active compounds read low 0.983 | S. cerevisiae strains, strain wild type, active compounds read low 0.989
